These results are taken from PubChem BioAssay (Tox21).

Each structure is given as a SMILES string. Values joined by “and” are separate entries in the source; they are usually repeats but may differ in a detail not shown here. Equal entries are not always repeated. Results filed as inconclusive are left out. Entries that show only a call come without a potency. Active and inactive are the calls of the source. Calls come from the whole dose curve.
Potency is the fitted concentration of half-maximal effect.

A short description of this test: qHTS assay for small molecule agonists of the antioxidant response element (ARE) signaling pathway - cell viability counter screen (AID 743203). Note: nearly all actives have a fitted effect of over 55% in size. As to conditions: ARE-bla HepG2 viability, CellTiter-Glo luminescence, 16 h; series mostly up to 73.3 µM. An excerpt:
National Center for Advancing Translational Sciences [NCATS]
NIH Chemical Genomics Center [NCGC]
U.S. Environmental Protection Agency [EPA]
National Institutes of Environmental Health Sciences [NIEHS]
National Toxicology Program [NTP]
U.S. Food and Drug Administration [FDA]
Oxidative stress has been implicated in the pathogenesis of a variety of diseases ranging from cancer to neurodegeneration. The antioxidant response element (ARE) signaling pathway plays an important role in the amelioration of oxidative stress. The CellSensor ARE-bla HepG2 cell line (Invitrogen) can be used for analyzing the Nrf2/antioxidant response signaling pathway. Nrf2 (NF-E2-related factor 2) and Nrf1 are transcription factors that bind to AREs and activate these genes. The CellSensor ARE-bla Hep G2 cell line contains a beta-lactamase reporter gene under control of the Antioxidant Response Element (ARE) stably integrated into HepG2 cells. The activation of the report gene under culture conditions can be detected by fluorescence intensity. This cell line has been used to screen the Tox21 10K compound library to identify agonists that induce oxidative stress. The cytotoxicity of the Tox21 compound library against the ARE-bla cell line was tested in parallel by measuring the cell viability using CellTiter-Glo assay (Promega, Madison, WI) in the same wells.
Tox21 Assay Protocol Summary:
ARE-bla HepG2 cells were dispensed at 2,000 cells/5 ul/well in 1536-well white wall/solid bottom plates using a Multidrop Combi (ThermoFisher Scientific, Waltham, MA) dispenser. After the assay plates were incubated at 37C/5% CO2 for 5 hrs, 23 nL of compounds dissolved in DMSO, positive controls or DMSO only was transferred to the assay plate by a pintool work station (Kalypsys, San Diego, CA). The plates were incubated at 37C/5% CO2 for 16 hrs, followed by addition of 4 ul/well of CellTiter-Glo reagent into the assay plates using a Flying Reagent Dispenser (Aurora Discovery, San Diego, CA). After 30 min incubation at room temperature, the luminescence intensity in the assay plates was measured using a ViewLux (PerkinElmer, Shelton, CT) plate reader.
(In general: qHTS replaces the single test concentration by a dilution series.)
As for `BrCBr`, the Potency entry is “inactive”.

In the case of `ClCc1ccc(Cl)cc1Cl`, the Potency result was “inactive”.

As to `S=C=Nc1cccc2ccccc12`, the Potency was 15.2 µM (active).

With `Clc1ccc(CSC(Cn2ccnc2)c2ccc(Cl)cc2Cl)cc1` (stereo not given), the Potency was 29.8 µM (active).

As for `CCOC(=O)C1(c2ccccc2)CCN(CCC(C#N)(c2ccccc2)c2ccccc2)CC1`, the Potency entry is “inactive”.

As to `O=[N+]([O-])c1cc(C(F)(F)F)c(Cl)c([N+](=O)[O-])c1Cl`, the Potency is 1.72 µM (active).

`O=C(CBr)c1ccc(O)cc1`: the Potency result was “inactive”.

`CC(C)CC(C)(c1ccc(O)cc1)c1ccc(O)cc1`: the Potency was 54.5 µM (active).

For `CCOCCOC(C)=O`, the Potency entry was “inactive”.

As to `O=C(Nc1ccc2[nH]ccc2c1)c1cc2cc(F)ccc2n1Cc1cccc(F)c1`, the Potency was 30.6 µM (active).

For the compound `CC(=O)Nc1ccc2c(c1)Cc1ccccc1-2`, the Potency result is “inactive”.

Take `N#CNC#N`: the Potency entry was “inactive”.

On to `CC1(C)C(/C=C(\Cl)C(F)(F)F)C1C(=O)OC(C#N)c1cccc(Oc2ccccc2)c1` (stereo not given), for which the Potency result is “inactive”.

For `CC(=O)O[C@H]1CC[C@@]2(C)C(=CC[C@@H]3[C@@H]2CC[C@]2(C)C(=O)CC[C@@H]32)C1`, the Potency entry was “inactive”.

With `Clc1ccc(COC(Cn2ccnc2)c2ccc(Cl)cc2Cl)cc1` (stereo not given), the Potency is 25.5 µM (active) and 19.3 µM (active) and 33.5 µM (active).

For the compound `c1ccc(Nc2ccc3ccccc3c2)cc1`, the Potency entry is “inactive”.

Take `CCC(C)(C)C(=O)OC1=C(c2ccc(Cl)cc2Cl)C(=O)OC12CCCCC2`: the Potency was 30.6 µM (active).

For the compound `Fc1cccc(Cl)c1CCl`, the Potency entry is “inactive”.

With `CCCCCCCCCCCCCC[P+](CCCCCC)(CCCCCC)CCCCCC` (tested in a mixture with another compound), the Potency is 10.9 µM (active).

On to `CC(=O)C(Cl)(Cl)Cl`, for which the Potency is 0.743 µM (active).

On to `C=CC(=O)OCC(COC(=O)C=C)(COC(=O)C=C)COC(=O)C=C`, for which the Potency is 43.3 µM (active).

For the compound `CC1CCC(C(C)C)C(OC(=O)c2ccccc2N)C1` (stereo not given), the Potency result is “inactive”.

Take `Cc1cc(N=Nc2ccccc2C)ccc1N`: the Potency result was “inactive”.

Regarding `CC(C)CC(C)N` (stereo not given), the Potency entry is “inactive”.

In the case of `CCOC(=O)CC(=O)CCl`, the Potency entry was “inactive”.

As to `c1ccc2cc3c(cc2c1)-c1cccc2cccc-3c12`, the Potency result was “inactive”.

With `CC1(C)[C@H](C(=O)O[C@H](C#N)c2cccc(Oc3ccccc3)c2)[C@@H]1/C=C(\Cl)C(F)(F)F`, the Potency result is “inactive”.

In the case of `CC(=O)c1cc(C(C)(C)C)cc2c1CCC2(C)C`, the Potency entry is “inactive”.

`CN(C)CCc1c[nH]c2ccc(O)cc12`: the Potency entry was “inactive”.

Take `[CH3][Hg][Cl]`: the Potency was 8.61 µM (active).

On to `N#CSCSC#N`, for which the Potency was 55.7 µM (active) and 48.1 µM (active).

With `BrC(Br)Br`, the Potency result was “inactive”.

On to `CCN`, for which the Potency entry was “inactive”.

Consider `C[C@]12CC[C@H]3[C@@H](CCC4=CC(=O)CC[C@@]43C)[C@@H]1CC[C@@H]2O`, for which the Potency result is “inactive”.

As to `CN(C)c1ccc(N=Nc2ccccc2)cc1`, the Potency entry is “inactive”.

Regarding `CN(C)C(=S)S`, the Potency entry was “inactive”.

For `CC(=O)[O-].CC(=O)[O-].O.O.[Cd+2]`, the Potency is 0.214 µM (active).

As for `CS(=O)(=O)c1ccc(C(=O)C2C(=O)CCCC2=O)c([N+](=O)[O-])c1`, the Potency entry was “inactive”.

Regarding `CCOP(=O)(NC(C)C)Oc1ccc(SC)c(C)c1` (stereo not given), the Potency entry is “inactive”.

Take `C[C@@H]1O[C@@H](O[C@@H]2C=C3CC[C@@H]4[C@H](CC[C@]5(C)[C@@H](c6ccc(=O)oc6)CC[C@]45O)[C@@]3(C)CC2)[C@H](O)[C@H](O)[C@H]1O`: the Potency is 0.0211 µM (active).
